Data reported in PubChem BioAssay AID2188 (Vanderbilt High Throughput Screening Facility, 2009).
Results with a measured potency or affinity are listed apart.

Molecular target: Metabotropic glutamate receptor 2 (Rattus norvegicus) (UniProt P31421)
Assay: rat mGluR2 glutamate potency shift by compounds, selectivity assay for mGluR4 modulator project, cell-based (AID 2188)
Conditions: mGluR2 cells, thallium flux, glutamate CRC + 10 uM compound; glutamate EC50 fold-shift by compound; at 10 µM; stronger effect = higher value

Chain of Metabotropic glutamate receptor 2 (Rattus norvegicus) (P31421 whole entry, looked up): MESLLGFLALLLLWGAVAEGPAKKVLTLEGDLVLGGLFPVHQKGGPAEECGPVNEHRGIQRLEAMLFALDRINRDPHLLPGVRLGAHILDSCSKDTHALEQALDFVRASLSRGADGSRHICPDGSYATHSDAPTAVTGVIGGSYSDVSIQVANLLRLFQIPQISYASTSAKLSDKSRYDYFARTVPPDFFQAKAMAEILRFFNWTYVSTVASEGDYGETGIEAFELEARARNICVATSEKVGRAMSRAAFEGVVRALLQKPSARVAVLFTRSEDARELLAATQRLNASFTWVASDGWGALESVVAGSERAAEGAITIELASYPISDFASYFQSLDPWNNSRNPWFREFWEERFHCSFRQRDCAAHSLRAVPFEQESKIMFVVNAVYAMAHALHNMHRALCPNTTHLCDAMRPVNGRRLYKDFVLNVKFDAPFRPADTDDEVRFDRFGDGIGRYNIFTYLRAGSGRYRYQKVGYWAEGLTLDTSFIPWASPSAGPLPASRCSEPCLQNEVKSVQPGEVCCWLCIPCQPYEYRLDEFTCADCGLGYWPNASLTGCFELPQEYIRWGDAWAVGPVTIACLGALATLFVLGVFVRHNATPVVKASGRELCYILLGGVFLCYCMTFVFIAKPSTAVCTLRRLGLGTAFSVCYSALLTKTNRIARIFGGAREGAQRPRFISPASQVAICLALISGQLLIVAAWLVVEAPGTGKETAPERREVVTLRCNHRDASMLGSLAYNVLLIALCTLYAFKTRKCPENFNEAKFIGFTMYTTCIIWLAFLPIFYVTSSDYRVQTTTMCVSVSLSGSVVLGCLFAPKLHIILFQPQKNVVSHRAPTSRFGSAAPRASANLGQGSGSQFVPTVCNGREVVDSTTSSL

SMILES: O=C(Nc1cccc(Cl)c1)c1ccccn1
- fold shift: 1.87

SMILES: O=C(Nc1ccc(N2C(=O)C3[C@H]4C=C[C@H](C4)[C@H]3C2=O)c(Cl)c1)c1ccccn1 (some centres not stated)
- fold shift: 1.05
